Tests used:
[1] = molecular target: RAC-alpha serine/threonine-protein kinase (Homo sapiens) (UniProt P31749); details: at 0.1 µM
[2] = molecular target: RAC-alpha serine/threonine-protein kinase (Homo sapiens) (UniProt P31749); details: at 1 µM
[3] = molecular target: RAC-beta serine/threonine-protein kinase (Homo sapiens) (UniProt P31751); details: at 0.1 µM
[4] = molecular target: RAC-beta serine/threonine-protein kinase (Homo sapiens) (UniProt P31751); details: at 1 µM
[5] = molecular target: RAC-gamma serine/threonine-protein kinase (Homo sapiens) (UniProt Q9Y243); details: at 0.1 µM
[6] = molecular target: RAC-gamma serine/threonine-protein kinase (Homo sapiens) (UniProt Q9Y243); details: at 1 µM
[7] = molecular target: G protein-coupled receptor kinase 6 (Homo sapiens) (UniProt P43250); details: at 0.1 µM
[8] = molecular target: G protein-coupled receptor kinase 6 (Homo sapiens) (UniProt P43250); details: at 1 µM
[9] = molecular target: T1, Rhodopsin kinase GRK7 (Homo sapiens) (UniProt Q8WTQ7); details: at 0.1 µM
T1 sequence (whole entry): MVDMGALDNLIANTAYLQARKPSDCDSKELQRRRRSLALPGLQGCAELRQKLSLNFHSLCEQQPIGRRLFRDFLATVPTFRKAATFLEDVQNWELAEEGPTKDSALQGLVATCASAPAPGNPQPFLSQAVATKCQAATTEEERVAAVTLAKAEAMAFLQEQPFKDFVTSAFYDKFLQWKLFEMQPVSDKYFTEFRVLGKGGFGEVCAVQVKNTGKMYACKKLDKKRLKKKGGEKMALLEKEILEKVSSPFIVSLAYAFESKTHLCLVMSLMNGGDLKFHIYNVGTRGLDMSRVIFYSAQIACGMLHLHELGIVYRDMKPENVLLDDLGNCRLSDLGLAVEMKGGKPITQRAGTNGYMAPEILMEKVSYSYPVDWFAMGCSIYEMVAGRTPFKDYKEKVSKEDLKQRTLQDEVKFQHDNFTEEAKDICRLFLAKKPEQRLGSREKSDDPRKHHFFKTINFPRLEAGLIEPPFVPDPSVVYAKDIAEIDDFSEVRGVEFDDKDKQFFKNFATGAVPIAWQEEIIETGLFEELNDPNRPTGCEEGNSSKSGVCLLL

[10] = molecular target: T1, Rhodopsin kinase GRK7 (Homo sapiens); details: at 1 µM
[11] = molecular target: Serine/threonine-protein kinase MRCK alpha (Homo sapiens) (UniProt Q5VT25); details: at 0.1 µM
[12] = molecular target: Serine/threonine-protein kinase MRCK alpha (Homo sapiens) (UniProt Q5VT25); details: at 1 µM
[13] = molecular target: Serine/threonine-protein kinase MRCK beta (Homo sapiens) (UniProt Q9Y5S2); details: at 0.1 µM
[14] = molecular target: Serine/threonine-protein kinase MRCK beta (Homo sapiens) (UniProt Q9Y5S2); details: at 1 µM
[15] = molecular target: Ribosomal protein S6 kinase alpha-5 (Homo sapiens) (UniProt O75582); details: at 0.1 µM
[16] = molecular target: Ribosomal protein S6 kinase alpha-5 (Homo sapiens) (UniProt O75582); details: at 1 µM
[17] = molecular target: Ribosomal protein S6 kinase alpha-4 (Homo sapiens) (UniProt O75676); details: at 0.1 µM
[18] = molecular target: Ribosomal protein S6 kinase alpha-4 (Homo sapiens) (UniProt O75676); details: at 1 µM
[19] = molecular target: Ribosomal protein S6 kinase beta-1 (Homo sapiens) (UniProt P23443); details: at 0.1 µM
[20] = molecular target: Ribosomal protein S6 kinase beta-1 (Homo sapiens) (UniProt P23443); details: at 1 µM

Chain of RAC-beta serine/threonine-protein kinase (Homo sapiens) (P31751 whole entry): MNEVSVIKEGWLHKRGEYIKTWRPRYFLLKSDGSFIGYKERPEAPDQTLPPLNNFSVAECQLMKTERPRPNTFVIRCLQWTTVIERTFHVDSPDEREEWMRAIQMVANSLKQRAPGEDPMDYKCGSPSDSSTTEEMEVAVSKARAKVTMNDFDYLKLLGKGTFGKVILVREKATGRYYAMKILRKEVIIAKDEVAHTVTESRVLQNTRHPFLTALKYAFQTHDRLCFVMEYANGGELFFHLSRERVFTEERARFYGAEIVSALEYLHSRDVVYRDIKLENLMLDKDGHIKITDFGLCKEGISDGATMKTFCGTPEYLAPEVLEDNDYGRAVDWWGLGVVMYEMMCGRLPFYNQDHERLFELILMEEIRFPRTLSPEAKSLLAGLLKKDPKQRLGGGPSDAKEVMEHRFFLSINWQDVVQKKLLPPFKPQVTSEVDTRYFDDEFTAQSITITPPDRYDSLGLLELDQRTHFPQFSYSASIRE
Chain of Serine/threonine-protein kinase MRCK alpha (Homo sapiens) (Q5VT25 whole entry): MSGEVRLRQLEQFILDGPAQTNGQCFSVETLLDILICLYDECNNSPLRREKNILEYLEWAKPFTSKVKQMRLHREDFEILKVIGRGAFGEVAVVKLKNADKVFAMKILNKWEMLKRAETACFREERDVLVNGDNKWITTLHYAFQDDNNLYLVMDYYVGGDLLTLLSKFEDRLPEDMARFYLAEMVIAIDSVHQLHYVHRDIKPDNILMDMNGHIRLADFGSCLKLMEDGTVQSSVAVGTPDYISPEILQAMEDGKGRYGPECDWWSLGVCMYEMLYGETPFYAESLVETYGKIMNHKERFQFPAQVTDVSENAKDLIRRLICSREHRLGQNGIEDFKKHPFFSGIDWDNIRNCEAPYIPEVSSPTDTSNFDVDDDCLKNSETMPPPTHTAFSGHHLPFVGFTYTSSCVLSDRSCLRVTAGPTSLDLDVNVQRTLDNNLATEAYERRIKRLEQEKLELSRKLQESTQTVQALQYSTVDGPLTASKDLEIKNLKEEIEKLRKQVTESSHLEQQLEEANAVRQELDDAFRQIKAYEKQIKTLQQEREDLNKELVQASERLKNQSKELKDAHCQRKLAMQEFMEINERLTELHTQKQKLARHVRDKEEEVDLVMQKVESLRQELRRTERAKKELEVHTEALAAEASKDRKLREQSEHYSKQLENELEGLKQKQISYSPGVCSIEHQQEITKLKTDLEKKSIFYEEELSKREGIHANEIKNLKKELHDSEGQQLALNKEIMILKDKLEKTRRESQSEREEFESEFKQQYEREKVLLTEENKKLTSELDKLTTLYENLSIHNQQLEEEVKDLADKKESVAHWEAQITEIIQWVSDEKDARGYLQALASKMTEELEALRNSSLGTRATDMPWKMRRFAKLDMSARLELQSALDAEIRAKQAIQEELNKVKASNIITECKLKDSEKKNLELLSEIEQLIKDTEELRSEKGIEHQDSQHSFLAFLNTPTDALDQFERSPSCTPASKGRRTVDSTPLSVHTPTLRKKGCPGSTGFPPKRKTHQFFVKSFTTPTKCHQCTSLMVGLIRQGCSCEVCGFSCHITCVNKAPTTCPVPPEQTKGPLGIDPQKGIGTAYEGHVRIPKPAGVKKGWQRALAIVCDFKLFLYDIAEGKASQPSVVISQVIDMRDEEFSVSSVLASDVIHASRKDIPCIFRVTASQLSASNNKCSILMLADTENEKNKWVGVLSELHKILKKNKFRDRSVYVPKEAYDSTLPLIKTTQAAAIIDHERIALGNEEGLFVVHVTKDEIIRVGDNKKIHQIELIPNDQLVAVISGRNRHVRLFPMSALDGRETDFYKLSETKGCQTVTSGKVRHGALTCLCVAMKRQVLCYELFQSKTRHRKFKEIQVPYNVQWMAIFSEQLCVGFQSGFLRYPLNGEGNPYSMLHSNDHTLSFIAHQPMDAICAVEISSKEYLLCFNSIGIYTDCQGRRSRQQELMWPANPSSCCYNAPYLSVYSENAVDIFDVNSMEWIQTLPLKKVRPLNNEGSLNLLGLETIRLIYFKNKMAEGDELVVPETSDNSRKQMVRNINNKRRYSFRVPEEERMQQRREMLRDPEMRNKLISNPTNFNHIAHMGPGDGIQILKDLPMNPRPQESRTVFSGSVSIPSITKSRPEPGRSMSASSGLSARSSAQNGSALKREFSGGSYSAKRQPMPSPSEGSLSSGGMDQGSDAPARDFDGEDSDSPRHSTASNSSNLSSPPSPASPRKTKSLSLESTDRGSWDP
Chain of Ribosomal protein S6 kinase alpha-5 (Homo sapiens) (O75582 whole entry, looked up): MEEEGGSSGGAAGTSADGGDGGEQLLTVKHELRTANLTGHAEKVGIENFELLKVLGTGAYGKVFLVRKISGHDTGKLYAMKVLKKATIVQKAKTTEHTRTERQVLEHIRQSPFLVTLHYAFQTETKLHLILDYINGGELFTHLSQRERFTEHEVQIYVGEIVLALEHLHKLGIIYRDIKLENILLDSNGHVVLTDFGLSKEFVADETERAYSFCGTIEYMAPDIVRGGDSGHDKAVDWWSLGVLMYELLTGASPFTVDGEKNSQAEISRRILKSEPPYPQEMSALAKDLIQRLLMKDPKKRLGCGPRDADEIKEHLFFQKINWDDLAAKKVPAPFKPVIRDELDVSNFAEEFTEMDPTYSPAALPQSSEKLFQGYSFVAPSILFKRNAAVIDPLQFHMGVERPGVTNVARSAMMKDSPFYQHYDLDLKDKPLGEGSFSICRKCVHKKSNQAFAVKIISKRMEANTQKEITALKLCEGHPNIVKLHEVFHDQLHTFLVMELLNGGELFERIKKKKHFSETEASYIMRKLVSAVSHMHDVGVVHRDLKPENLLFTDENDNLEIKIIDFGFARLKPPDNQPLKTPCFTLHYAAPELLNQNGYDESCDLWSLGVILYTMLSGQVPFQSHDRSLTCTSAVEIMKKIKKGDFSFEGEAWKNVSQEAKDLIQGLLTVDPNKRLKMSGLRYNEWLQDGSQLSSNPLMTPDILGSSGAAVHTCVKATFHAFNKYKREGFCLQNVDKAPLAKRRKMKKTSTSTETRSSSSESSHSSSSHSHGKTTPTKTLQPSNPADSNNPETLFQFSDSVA
Chain of Ribosomal protein S6 kinase beta-1 (Homo sapiens) (P23443 whole entry, looked up): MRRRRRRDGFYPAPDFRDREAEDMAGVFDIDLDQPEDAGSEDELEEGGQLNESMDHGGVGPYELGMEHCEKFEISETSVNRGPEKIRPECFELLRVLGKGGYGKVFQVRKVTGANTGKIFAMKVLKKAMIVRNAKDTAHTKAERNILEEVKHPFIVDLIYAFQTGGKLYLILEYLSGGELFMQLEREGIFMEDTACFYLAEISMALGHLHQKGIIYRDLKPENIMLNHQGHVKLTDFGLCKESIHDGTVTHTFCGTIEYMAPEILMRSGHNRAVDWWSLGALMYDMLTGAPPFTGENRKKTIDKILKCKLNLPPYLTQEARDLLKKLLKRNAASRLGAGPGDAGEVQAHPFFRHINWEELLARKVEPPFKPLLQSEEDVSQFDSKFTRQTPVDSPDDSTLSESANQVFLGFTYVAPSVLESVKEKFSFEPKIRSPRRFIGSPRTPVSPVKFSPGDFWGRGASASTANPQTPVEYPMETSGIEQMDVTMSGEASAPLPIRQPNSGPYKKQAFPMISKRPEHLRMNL
Chain of G protein-coupled receptor kinase 6 (Homo sapiens) (P43250 whole entry, looked up): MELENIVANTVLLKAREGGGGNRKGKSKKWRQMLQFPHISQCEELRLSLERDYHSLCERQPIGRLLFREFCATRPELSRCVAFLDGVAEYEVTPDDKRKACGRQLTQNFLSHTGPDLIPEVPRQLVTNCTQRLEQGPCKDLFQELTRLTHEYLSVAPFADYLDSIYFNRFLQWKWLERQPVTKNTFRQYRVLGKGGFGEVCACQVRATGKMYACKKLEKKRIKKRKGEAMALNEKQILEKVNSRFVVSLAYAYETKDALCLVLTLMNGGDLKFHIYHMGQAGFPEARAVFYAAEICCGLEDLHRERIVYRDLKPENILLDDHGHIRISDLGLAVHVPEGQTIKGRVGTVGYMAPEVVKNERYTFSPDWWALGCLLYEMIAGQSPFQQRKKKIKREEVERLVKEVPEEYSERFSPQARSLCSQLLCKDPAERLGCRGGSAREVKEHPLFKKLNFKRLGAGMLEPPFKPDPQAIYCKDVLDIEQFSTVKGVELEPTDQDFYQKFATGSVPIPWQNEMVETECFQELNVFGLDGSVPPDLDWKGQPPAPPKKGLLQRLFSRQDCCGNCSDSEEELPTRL
Chain of Ribosomal protein S6 kinase alpha-4 (Homo sapiens) (O75676 whole entry, looked up): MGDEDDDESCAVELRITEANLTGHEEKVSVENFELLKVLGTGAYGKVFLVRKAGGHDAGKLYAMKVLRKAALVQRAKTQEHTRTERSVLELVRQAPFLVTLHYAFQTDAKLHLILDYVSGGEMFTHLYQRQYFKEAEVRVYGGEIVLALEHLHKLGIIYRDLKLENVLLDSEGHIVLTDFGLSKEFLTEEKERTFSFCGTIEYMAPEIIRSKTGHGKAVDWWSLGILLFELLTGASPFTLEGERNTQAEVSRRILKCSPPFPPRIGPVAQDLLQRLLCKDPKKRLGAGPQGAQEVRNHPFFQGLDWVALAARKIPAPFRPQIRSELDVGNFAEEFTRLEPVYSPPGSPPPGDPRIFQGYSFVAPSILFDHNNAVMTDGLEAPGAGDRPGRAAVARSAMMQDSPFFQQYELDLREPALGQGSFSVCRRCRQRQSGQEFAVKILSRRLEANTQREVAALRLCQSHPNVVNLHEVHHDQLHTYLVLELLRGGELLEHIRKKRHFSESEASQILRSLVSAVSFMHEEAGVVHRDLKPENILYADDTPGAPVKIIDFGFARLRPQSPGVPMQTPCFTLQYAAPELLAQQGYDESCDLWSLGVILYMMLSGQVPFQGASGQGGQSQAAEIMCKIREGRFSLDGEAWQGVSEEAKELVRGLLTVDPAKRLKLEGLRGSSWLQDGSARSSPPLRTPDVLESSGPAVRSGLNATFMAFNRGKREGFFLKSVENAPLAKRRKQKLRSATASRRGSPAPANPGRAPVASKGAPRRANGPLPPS

Structure (SMILES) | inhibition [1] [%] | inhibition [2] [%] | inhibition [3] [%] | inhibition [4] [%] | inhibition [5] [%] | inhibition [6] [%] | inhibition [7] [%] | inhibition [8] [%] | inhibition [9] [%] | inhibition [10] [%] | inhibition [11] [%] | inhibition [12] [%] | inhibition [13] [%] | inhibition [14] [%] | inhibition [15] [%] | inhibition [16] [%] | inhibition [17] [%] | inhibition [18] [%] | inhibition [19] [%] | inhibition [20] [%]
[O-][S+]1CCN(Cc2ccc(-c3ccc4ncnc(Nc5ccc(OCc6ccccc6)c(Cl)c5)c4c3)o2)CC1 | 0.1 | -0.3 | 0.29 | 1.29 | 0.15 | 2.06 | -0.03 | 1.12 | 7.76 | -2.22 | -2.24 | -0.57 | 0.47 | -0.33 | 1.47 | 1.03 | -0.52 | 0.11 | -1.26 | -0.16
CCn1c(-c2nonc2N)nc2c(C#CC(C)(C)O)nc(OCCNC)cc21 | 20.8 | 67.4 | 33.1 | 75.3 | 23.1 | 68.2 | 4.94 | 3.62 | 9.11 | 2.53 | 1.79 | 6.63 | -0.48 | 2.36 | 1.77 | 2.97 | 3.16 | 9.93 | 3.31 | 10.1
c1ccc(Nc2ncc(-c3ccccc3)o2)cc1 | 1.4 | 0.83 | 0.54 | 2.99 | 1.75 | 3.46 | 4.61 | 4.8 | 9.62 | 4.71 | 1.05 | 2.6 | -0.11 | 0.28 | 3.68 | 3.58 | 2.52 | 3.34 | 3.16 | 5
Nc1ccc(C#Cc2cncnc2Nc2ccc(OCc3cccc(F)c3)c(Cl)c2)cc1 | 0.15 | 1.42 | 1.06 | 1.24 | 0.3 | 2.19 | 0.63 | 0.83 | 5.58 | 1.26 | -1.73 | 0.19 | 1.04 | 1.18 | 1.3 | -0.19 | 1.93 | 3.14 | 0.9 | 0.85
FC(F)(F)c1ccc(-c2nn3ncccc3c2-c2ccnc(Nc3ccc4c(c3)OCCO4)n2)cc1 | 0.91 | 0.98 | 0.17 | 0.25 | -0.63 | -0.79 | 1.14 | 12.6 | 4.88 | 11.6 | 7.63 | 5.17 | 6.18 | 4.64 | 3.36 | 4.3 | 5.05 | 6.41 | 1.5 | 2.06
O=S(=O)(CCOCc1ccc(-c2ccc3ncnc(Nc4ccc(OCc5cccc(F)c5)c(Cl)c4)c3c2)o1)c1ccccc1 | -0.1 | -0.35 | 0.2 | 1.21 | -0.84 | 3.06 | 0.84 | 0.78 | 7.97 | 4.68 | 0.06 | -0.21 | 0.42 | 1.18 | 0.65 | 0.85 | -0.78 | 0.33 | -1.35 | -0.16
NS(=O)(=O)c1cccc(-c2cc3ccncc3cc2OCc2ccccc2)c1 | 1.37 | 0.84 | 1.79 | 2.65 | 2.96 | 0.32 | 0.24 | 2.95 | 2.9 | 4.85 | 0.79 | -0.95 | 1.07 | 0.42 | 6.93 | 5.54 | 2.88 | 6.76 | 1.84 | 1.18
COc1ccc(-c2nn3ncccc3c2-c2ccnc(Nc3cccc(C(F)(F)F)c3)n2)cc1 | 0.68 | 0.72 | 1.23 | 1.84 | 0.37 | 1.95 | 3.32 | 2.16 | 5.25 | 1.87 | -3.04 | 1.22 | 0.66 | -0.13 | 1.92 | -0.09 | 2.61 | 1.73 | 1.77 | 0.85
CN(c1ccc(NC(=O)Nc2ccc(OC(F)(F)F)cc2)cc1)c1ccnc(Nc2cccc(S(N)(=O)=O)c2)n1 | 0.77 | 0.88 | 0.51 | 1.22 | 0.16 | 2.79 | -5.14 | -2.97 | 3.47 | -1.66 | -5.74 | -0.82 | -0.58 | -2.72 | 0.92 | -1.11 | 2 | 4.78 | -0.25 | 1.95
Cc1ccc(Nc2ccnc(Nc3cccc(C(N)=O)c3)n2)cc1O | -3.35 | -2.06 | -1.66 | -2.15 | -2.03 | -1.07 | 1.49 | 6.26 | 1.62 | 0.17 | -0.17 | 1.81 | -0.24 | -0.07 | 1.2 | 1.01 | 2.41 | 4.49 | 1.61 | 6.47
Oc1cccc(-c2nc(-c3ccccc3)[nH]c2-c2ccncc2)c1 | -0.1 | 1.39 | 2.18 | 2.47 | 0.82 | 3.85 | 6.53 | 4.9 | 1.3 | -0.71 | -0.93 | 2.63 | -0.32 | 0.92 | 3.05 | 4.64 | 1.9 | 3.89 | 1.55 | 6.44
Cc1ccc(C(=O)NC2CC2)cc1-c1ccc2[nH]ncc2c1 | -2.21 | -1.97 | -3.64 | -3.23 | -4.12 | 0.95 | 1.1 | -1.57 | -1.33 | -8.83 | 1.33 | 0.57 | 0.35 | 5.75 | -4.06 | -3.97 | -1.94 | -1.58 | -1.62 | -3.02
COc1cccc(-n2ncc3c(N/N=C/c4ccc(C)cc4)ncnc32)c1 | 1.26 | 0.76 | 1.76 | 1.75 | 0.43 | 1.94 | 4.73 | 5.93 | 11.7 | 7.9 | 4.17 | 5.98 | 1.06 | 1.73 | -3.87 | -2.7 | 3.45 | 5.55 | 2.62 | 3.95
CN(C)C(=O)O[C@@H]1CN[C@@H](C#Cc2cc3ncnc(Nc4ccc(OCc5cccc(F)c5)c(Cl)c4)c3s2)C1 | -0.54 | -0.11 | 0 | -1.02 | -0.71 | 0.16 | 0.14 | -1.42 | -2.8 | 11.4 | 0.14 | 1.14 | -0.75 | 0.85 | 0.39 | 2.9 | -1.34 | 2.41 | 0.37 | 1.14

From ChEMBL document CHEMBL1961873, “Compounds: GSK PKIS; Assays: Nanosyn kinase panel” (2012)
